Source: PubChem (NMMLSC)
Hits are enriched below; roughly 0.38% of the tested compounds scored in any of these assays.
Rab7 wt GTP bind = modulators of GTP binding to Rab7, primary screen, biochemical, wildtype, multiplex bead flow cytometry | AID 758, 2007 | GTP binding activity (percent of control), % at 10 µM | Rab7 GTPase wild type (dog), Bodipy-FL-GTP binding | 0.055% of 190,000 active | GST-Rab7 beads, fluorescent GTP binding; actives lie on both sides; untreated = 100%, excess cold GTP = 0%;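 active means fluorescent GTP binding to Rab7 beads changed by at least 20 points from the 100% baseline, either direction, mostly lower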;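 further: median green fluorescence of bound Bodipy-FL-GTP per Rab7 bead population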
Rab2A wt mod = modulators of GTP binding to Rab2A wildtype, primary screen, biochemical, dog, bead-based flow cytometry, multiplex. GST-Rab2 wt beads, Bodipy-GTP binding. GTP binding activity, % at 10 µM. 0.19% of 190,000 active. AID 760, 2007;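 active means GTP binding activity at least 20 points away from 100%, either lowered or raised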;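 further: 0% = beads with excess unlabeled GTP and 100% = no-compound control corrected for plate trend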
Rac1 mut GTP = GTP binding modulators of activated mutant Rac1, primary screen, biochemical, bead-based flow cytometry, multiplex, fluorescent GTP | Ras-related C3 botulinum toxin substrate 1 (Homo sapiens), P63000 | GST-Rac1 activated beads; actives lie on both sides; 100% means binding = to untreated wells | percent activity (GTP binding), % at 10 µM | 0.11% of 190,000 active | AID 764, 2007;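 active means GTP binding at least 20 percentage points away from the 100% baseline, in either direction, so actives lie on both sides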
Rac1 wt modul = wildtype Rac1 GTP binding modulators, primary screen, biochemical, GST-Rac1 beads, flow cytometry, multiplex | Ras-related C3 botulinum toxin substrate 1 (Homo sapiens), P63000 | fluorescent GTP binding; actives lie on both sides; 0 = cold GTP competed, 100 = untreated | GTP binding activity (% of control), % at 10 µM | 0.27% of 190,000 active | AID 757, 2007;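 active means GTP binding activity at least 20 points away from the 100% control level, either lower or higher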
Cdc42 wt GTP = modulators of GTP binding to wildtype Cdc42, primary screen, biochemical, multiplex bead flow cytometry, Bodipy-GTP | Cell division control protein 42 homolog (Homo sapiens), P60953 | GST-Cdc42 beads; actives lie on both sides | percent activity (GTP binding), % at 10 µM | 0.2% of 190,000 active;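 active means percent activity GTP binding at least 20 points away from the 100% baseline, either down as inhibitor or up as activator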;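 further: median bead fluorescence of bound Bodipy-FL-GTP at 100 nM; 0% = excess unlabeled GTP control and 100% = no compound control; below 100% means less GTP binding so inhibitor and above means activator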
Target sequence (P60953 whole entry, looked up): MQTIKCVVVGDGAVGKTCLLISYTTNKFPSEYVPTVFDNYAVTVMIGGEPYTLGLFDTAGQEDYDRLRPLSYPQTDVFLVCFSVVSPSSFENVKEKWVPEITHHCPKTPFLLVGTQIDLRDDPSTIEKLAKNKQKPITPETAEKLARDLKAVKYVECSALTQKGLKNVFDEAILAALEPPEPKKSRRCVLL
HRas wt GTP bind = modulators of GTP binding to HRas wildtype, primary screen, biochemical, bead-based flow cytometry, multiplex; GTPase HRas (Homo sapiens), P01112; GST-Ras wt beads, Bodipy-FL-GTP binding; actives lie on both sides; GTP binding activity, % at 10 µM; 0.14% of 190,000 active; AID 759, 2007;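 active means GTP binding activity at least 20% away from the 100% baseline, either lowered as inhibitor or raised as activator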;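 further: 0% = unlabeled GTP competition control and 100% = no-compound control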
Target sequence (P01112 whole entry, looked up): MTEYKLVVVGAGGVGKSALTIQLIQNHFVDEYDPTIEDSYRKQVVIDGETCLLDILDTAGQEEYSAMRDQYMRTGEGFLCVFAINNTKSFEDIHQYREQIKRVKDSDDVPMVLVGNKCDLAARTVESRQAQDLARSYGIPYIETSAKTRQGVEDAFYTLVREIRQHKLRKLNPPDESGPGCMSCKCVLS
Starred values were filed as active, the others as inactive; [ ] = remark or other dose.

`COc1ccc(-c2nc3ncnn3cc2C)cc1F` gave Rab7 wt GTP bind 95, Rab2A wt mod 94, Rac1 mut GTP 97, Rac1 wt modul 96, Cdc42 wt GTP 96 and HRas wt GTP bind 96.
`CC(=O)Nc1ccc(Nc2ccc3c4c(cc(=O)n3C)-c3ccccc3C(=O)c24)cc1` gave Rab7 wt GTP bind 93, Rab2A wt mod 85, Rac1 mut GTP 87, Rac1 wt modul 77*, Cdc42 wt GTP 88 and HRas wt GTP bind 86.
For O=C(Nn1c(O)c(C=C2N=c3ccccc3=N2)sc1=S)c1ccc(Cl)cc1 the results were Rab7 wt GTP bind 96, Rab2A wt mod 95, Rac1 mut GTP 90, Rac1 wt modul 92, Cdc42 wt GTP 93 and HRas wt GTP bind 95.
COc1ccc(-c2cc(C(F)(F)F)c3c(n2)sc2c(O)cc(=O)[nH]c23)c(OC)c1 was read as Rab7 wt GTP bind 93, Rab2A wt mod 78*, Rac1 mut GTP 89, Rac1 wt modul 80, Cdc42 wt GTP 89 and HRas wt GTP bind 80.
`COc1cc(SC#N)ccc1N=Cc1c(C)[nH]n(-c2ccc(C)c(C)c2)c1=O` gave Rab7 wt GTP bind 89, Rab2A wt mod 79*, Rac1 mut GTP 87, Rac1 wt modul 78*, Cdc42 wt GTP 88 and HRas wt GTP bind 80.
COc1ccc(-n2cc(-c3ccccc3)c3c(=O)[nH]cnc32)cc1 was read as Rab7 wt GTP bind 104, Rab2A wt mod 106, Rac1 mut GTP 104, Rac1 wt modul 121*[activator], Cdc42 wt GTP 110 and HRas wt GTP bind 108.
Screening COc1ccc(N(C)C2=NS(=O)(=O)c3ccccc32)cc1 returned Rab7 wt GTP bind 98, Rab2A wt mod 99, Rac1 mut GTP 97, Rac1 wt modul 104, Cdc42 wt GTP 101 and HRas wt GTP bind 100.
For Cc1ccc(-c2ccc(/C=C(\C#N)C(=O)Nc3cc(C)nn3-c3ccccc3)o2)cc1 the results were Rab7 wt GTP bind 107, Rab2A wt mod 109, Rac1 mut GTP 120*[activator], Rac1 wt modul 97, Cdc42 wt GTP 101 and HRas wt GTP bind 127*[activator].
Screening O=C(N/N=C/c1c(O)n(-c2ccccc2Cl)c(=O)c2ccccc12)c1cccnc1 returned Rab7 wt GTP bind 94, Rab2A wt mod 93, Rac1 mut GTP 94, Rac1 wt modul 94, Cdc42 wt GTP 91 and HRas wt GTP bind 93.
For CCn1c(NCc2cccs2)nc2ccccc21 the results were Rab7 wt GTP bind 97, Rab2A wt mod 99, Rac1 mut GTP 99, Rac1 wt modul 106, Cdc42 wt GTP 105 and HRas wt GTP bind 100.
`O=C(O)c1cc([N+](=O)[O-])ccc1NCc1ccccc1` gave Rab7 wt GTP bind 137*[activator], Rab2A wt mod 153*[activator], Rac1 mut GTP 146*[activator], Rac1 wt modul 204*[activator], Cdc42 wt GTP 172*[activator] and HRas wt GTP bind 150*[activator].
`CN(/N=C/c1ccco1)C1=NS(=O)(=O)c2ccccc21` gave Rab7 wt GTP bind 85, Rab2A wt mod 73*, Rac1 mut GTP 80, Rac1 wt modul 64*, Cdc42 wt GTP 71* and HRas wt GTP bind 76*.
Screening COc1ccc(/C=C2\N=C(SC)SC2=O)cc1OC returned Rab7 wt GTP bind 64*, Rab2A wt mod 77*, Rac1 mut GTP 81, Rac1 wt modul 81, Cdc42 wt GTP 82 and HRas wt GTP bind 81.
Screening CCOC(=O)C1CCN(CC(=O)N(CC(C)C)c2c(N)n(CC(C)C)c(=O)[nH]c2=O)CC1 returned Rab7 wt GTP bind 104, Rab2A wt mod 100, Rac1 mut GTP 97, Rac1 wt modul 103, Cdc42 wt GTP 101 and HRas wt GTP bind 99.
Screening Cc1nc(-c2cnn(-c3ccccc3)c2)c2cc(C)oc2n1 returned Rab7 wt GTP bind 80, Rab2A wt mod 75*, Rac1 mut GTP 79*, Rac1 wt modul 77*, Cdc42 wt GTP 70* and HRas wt GTP bind 72*.
Screening COc1c(C)cccc1C(=O)NC(=S)Nc1ccc2c(c1)Cc1ccccc1-2 returned Rab7 wt GTP bind 83, Rab2A wt mod 75*, Rac1 mut GTP 74*, Rac1 wt modul 77*, Cdc42 wt GTP 77* and HRas wt GTP bind 83.
`CN(C)S(=O)(=O)c1cccc(NC(=S)N(CCC#N)Cc2cccnc2)c1` gave Rab7 wt GTP bind 104, Rab2A wt mod 99, Rac1 mut GTP 95, Rac1 wt modul 97, Cdc42 wt GTP 102 and HRas wt GTP bind 97.
For O=C(Nc1ccc2nc(-c3cccs3)[nH]c2c1)c1cccs1 the results were Rab7 wt GTP bind 94, Rab2A wt mod 77*, Rac1 mut GTP 86, Rac1 wt modul 76*, Cdc42 wt GTP 75* and HRas wt GTP bind 75*.
Cc1cc(C)c2nc(NNC(=O)c3cc(=O)c4ccccc4o3)sc2c1 was read as Rab7 wt GTP bind 96, Rab2A wt mod 79*, Rac1 mut GTP 71*, Rac1 wt modul 80, Cdc42 wt GTP 77* and HRas wt GTP bind 82.
`CCCCCCCCCCCC(=O)c1c(O)cccc1O` gave Rab7 wt GTP bind 89, Rab2A wt mod 81, Rac1 mut GTP 79*, Rac1 wt modul 83, Cdc42 wt GTP 79* and HRas wt GTP bind 82.
`O=C(Nc1nnc(-c2cccs2)o1)c1cc(-c2ccccc2)nc2ccccc12` gave Rab7 wt GTP bind 103, Rab2A wt mod 95, Rac1 mut GTP 93, Rac1 wt modul 95, Cdc42 wt GTP 93 and HRas wt GTP bind 98.
COc1ccc(NC(=O)COC(=O)c2ccc(OCc3c(C)noc3C)cc2)cc1OC was read as Rab7 wt GTP bind 101, Rab2A wt mod 100, Rac1 mut GTP 98, Rac1 wt modul 103, Cdc42 wt GTP 102 and HRas wt GTP bind 101.
`Cc1cc(C)n(CCNc2nc3nonc3nc2N2CCCCC2)n1` gave Rab7 wt GTP bind 102, Rab2A wt mod 96, Rac1 mut GTP 92, Rac1 wt modul 91, Cdc42 wt GTP 93 and HRas wt GTP bind 94.
For O=C(NNC(=O)C1CCCN(c2ncccn2)C1)c1ccncc1 (stereo unspecified) the results were Rab7 wt GTP bind 97, Rab2A wt mod 98, Rac1 mut GTP 97, Rac1 wt modul 103, Cdc42 wt GTP 102 and HRas wt GTP bind 99.
